CYP2C9 inhib – blockers of cytochrome P450 2C9 activity – biochemical, luminescence, ADME assay, primary screen | CYP2C9 Supersomes, luciferin-H conversion | hit rate 20% among 96,000 | inhibition, % at 5 µM;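 active = blocking of liver enzyme CYP2C9 beyond about 50% at 5 µM, limit read from the data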
Target sequence (P11712 whole entry, looked up): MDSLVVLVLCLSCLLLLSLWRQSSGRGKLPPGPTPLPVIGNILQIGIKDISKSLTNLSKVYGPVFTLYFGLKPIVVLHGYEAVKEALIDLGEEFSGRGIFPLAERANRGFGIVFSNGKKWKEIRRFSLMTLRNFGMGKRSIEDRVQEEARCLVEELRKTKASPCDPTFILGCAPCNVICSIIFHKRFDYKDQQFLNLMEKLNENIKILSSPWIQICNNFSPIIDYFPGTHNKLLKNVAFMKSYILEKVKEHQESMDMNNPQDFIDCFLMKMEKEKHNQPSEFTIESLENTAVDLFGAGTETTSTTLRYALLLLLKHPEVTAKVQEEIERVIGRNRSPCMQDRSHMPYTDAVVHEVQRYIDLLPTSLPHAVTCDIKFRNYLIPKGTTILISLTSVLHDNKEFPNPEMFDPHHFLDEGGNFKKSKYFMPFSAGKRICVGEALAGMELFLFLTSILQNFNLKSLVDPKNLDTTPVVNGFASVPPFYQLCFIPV
Cav32 inh – Cav3.2 calcium influx blockers – cell-based, Fluo-4 calcium fluorescence, FDSS, MLSMR library, primary screen; Voltage-dependent T-type calcium channel subunit alpha-1H (Homo sapiens), O95180; Cav3.2-expressing cells; hits give low values; B-score at 10 µM; hit rate 4% among 100,000; AID 449739, 2010;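 active = single-dose well whose peak fluorescence ratio is a statistical outlier from its plate by either plate-standardised score or position-corrected B-score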
CYP2C19 inhib – blockers of cytochrome P450 2C19 activity – biochemical, luminescence, ADME assay, primary screen. inhibition, % at 5 µM. hit rate 21% among 96,000. CYP2C19 Supersomes, luciferin-H EGE luminescence, 30 min. P33261;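 active = CYP2C19 inhibition above a set limit at 5 µM in the primary screen, cut at about 50% in these data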
CYP2C19 activ – human CYP2C19 activators, primary screen, biochemical, luminescence; 96,000 tested, under 10 active; activation factor at 5 µM; Cytochrome P450 2C19 (Homo sapiens), P33261; recombinant CYP2C19, luciferin-H EGE luminescence; hits give high values; 0 = fully inhibited enzyme, 1 = untreated enzyme;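 active = activation factor of at least 2 at 5 µM in the primary screen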
CYP2C9 activ – human CYP2C9 activators, primary screen, biochemical, luminescence | Cytochrome P450 2C9 (Homo sapiens), P11712 | recombinant CYP2C9, luciferin-H conversion; hits give high values; factor 1 = untreated enzyme, 0 = blocked | activation factor at 5 µM | hit rate 1.4% among 96,000 | AID 1024, 2008;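 active = activation factor of 2 or more for CYP2C9 at a 5 µM dose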
Large screens that a line does not name were inactive. Compounds with a hit are over-represented: about 27% of the library has one in this group of screens.

CCC(c1nnnn1C(C)(C)CC)N(CCCO)Cc1cc2cc(C)cc(C)c2[nH]c1=O (configuration not stated)	CYP2C9 inhib 76.1, CYP2C19 inhib 62.6
COCCN1C(=O)c2cc(C(=O)Nc3ccc(C)c(F)c3)ccc2C1Nc1ccc(C)c(F)c1 (configuration not stated)	none (no result: CYP2C9 inhib, CYP2C19 inhib, CYP2C19 activ, CYP2C9 activ)
COc1cccc2cc(C(=O)NCc3ccco3)c(=Nc3ccc(C(=O)O)cc3)oc12	none
COc1ccc(-c2cc(C(=O)NCCCn3ccnc3)no2)cc1OC	CYP2C9 inhib 50, CYP2C19 inhib 65
O=C(CCN1C(=O)c2cccc3cccc(c23)C1=O)N1CCN(Cc2ccc3c(c2)OCO3)CC1	none
O=C(NC1CCCCC1)C1CCN(c2cnccn2)CC1	none
CCc1nnc(NC(=O)C2CCN(c3nc(C)cc(C)n3)CC2)s1	none
COc1ccc(CN(C)C2CCCCC2)cc1	CYP2C19 inhib 64.2
O=C(Oc1ccccc1)N1CCN(c2ccc(F)cc2)CC1	CYP2C19 inhib 85
COc1ccccc1-c1c(C)oc2cc(OC(=O)c3ccco3)ccc2c1=O	CYP2C9 inhib 55, CYP2C19 inhib 64
CCn1c(CNc2ccc(C)cc2)nnc1SCC(=O)NCc1ccccc1	CYP2C19 inhib 78.0
O=C(O)c1ccccc1C(=O)N1CCN(c2ccccc2)CC1	none (no result: Cav32 inh)
CCc1nnc(NC(=O)CSc2nnnn2-c2cccc(C(=O)OC)c2)s1	CYP2C9 inhib 68
Cc1ccccc1NC(=O)c1c(F)c(F)c(F)c(F)c1F	none
CC(=O)OCC(=O)Nc1ccc(Cl)cc1Cl	none
CC(Sc1nnc(-c2cc3ccccc3o2)n1-c1ccccc1)C(=O)O (configuration not stated)	none
COc1ccccc1N1CCN(CC(=O)Nc2cc(F)ccc2C)CC1	none
Cc1ccc(-n2c(CNc3ccc(F)cc3)nnc2SCC(=O)NCc2ccco2)cc1	CYP2C9 inhib 61, Cav32 inh -5.2
CCOCC(=O)Nc1c(C(=O)Nc2ccc(OC)cc2OC)oc2ccccc12	CYP2C9 inhib 71
COCCNc1oc(-c2ccccc2Cl)nc1C#N	CYP2C9 inhib 69.0, CYP2C19 inhib 87.5
Clc1ccc(OCCn2ccnc2)c2ccccc12	CYP2C9 inhib 90.8, CYP2C19 inhib 96.6
CCc1c(C)nc(SC)n(CC#N)c1=O	none
CCCOC(=O)Nc1cccc(C(C)=O)c1	none (no result: CYP2C9 inhib, CYP2C19 inhib, CYP2C19 activ, CYP2C9 activ)
COc1ccc(OC)c(S(=O)(=O)N2CCC(C(=O)NCC3CCCO3)CC2)c1 (configuration not stated)	none
N#Cc1nc(-c2ccccc2Cl)oc1NCC1CCCO1 (configuration not stated)	CYP2C9 inhib 64.5, CYP2C19 inhib 64.4 (no result: Cav32 inh)
CCOC(=O)CSC1=C(C#N)C(c2ccccc2C)C2=C(CCCC2=O)N1 (configuration not stated)	CYP2C9 inhib 78.6, CYP2C19 inhib 50.4
CCN(Cc1ccncc1)C(=O)c1cccs1	none
Cc1cc(C)cc(NC(=O)N2CCCC2C(=O)Nc2ccc(-n3cnnn3)cc2)c1 (configuration not stated)	CYP2C19 inhib 83.0
CCCCSC1=C(C#N)C(c2ccccc2C)CC(=O)N1 (configuration not stated)	none
CC1CCCC(NC(=O)COC(=O)c2cc(S(=O)(=O)N3CCCCC3)ccc2N2CCOCC2)C1C (configuration not stated)	CYP2C9 inhib 82, CYP2C19 inhib 78
O=C(NC1CC1)C1=C[C@@H](c2ccc3c(c2)OCO3)C[C@@H](OCc2ccc(CO)cc2)O1	none (no result: CYP2C9 inhib, CYP2C19 inhib, CYP2C19 activ, CYP2C9 activ)
C/C(N)=C(/C#N)C(=O)COC(=O)C1CCC(C(C)(C)C)CC1 (configuration not stated)	CYP2C9 inhib 84, CYP2C19 inhib 90
O=C(Nc1ccccn1)C12CC3CC(CC(C3)C1)C2	CYP2C9 inhib 91.8
CCn1c(-c2ccc(OC)c(OC)c2)n[nH]c1=S	none
Cc1ccc(NC(=O)c2cccc(OCc3c(C)noc3C)c2)cc1	CYP2C9 inhib 95.3, CYP2C19 inhib 91.1
CCCCNC(=O)CC1N=C2c3ccccc3N=C(SCC(=O)Nc3ccccc3C)N2C1=O (configuration not stated)	none
COc1ccc(N(CC(=O)NCc2cccc(OC)c2)S(=O)(=O)c2c(C)noc2C)cc1	CYP2C9 inhib 64, CYP2C19 inhib 92
Cc1ccccc1NC1=NS(=O)(=O)c2ccccc21	none
Cc1[nH]nc(-c2ccc(OCc3cnn(-c4ccccc4)c3)c(C)c2O)c1Oc1ccccc1	none
COc1ccc2cc3cc(C(=O)Nc4ccccc4N4CCN(C)CC4)oc3nc2c1	CYP2C19 inhib 61
CCOC(=O)C(C)n1nc(C)c2sc3ccccc3c2c1=O (configuration not stated)	none (no result: CYP2C9 inhib, CYP2C19 inhib, CYP2C19 activ, CYP2C9 activ)
CC1CCCC(NC(=O)CN(C)S(=O)(=O)c2cccc3cccnc23)C1C (configuration not stated)	CYP2C19 inhib 59, CYP2C9 activ 2.1
Cc1ccc(NC(=O)c2ccc(OC(=O)c3cc4ccccc4o3)cc2)cc1	none
COc1cc(C(c2c(C)[nH][nH]c2=O)c2c(C)[nH][nH]c2=O)ccc1OS(=O)(=O)c1ccccc1	none
Cc1cc(C)c2[nH]c(=O)c(CN(Cc3ccc4c(c3)OCO4)Cc3nnnn3C3CCCC3)cc2c1	CYP2C9 inhib 90.8, CYP2C19 inhib 84.4
CCOC(=O)C1CCCN(C(=O)C2CCN(S(=O)(=O)c3cnc[nH]3)CC2)C1 (configuration not stated)	CYP2C9 inhib 86.8
COc1ccc(-c2nc(SCC(=O)Nc3cc(C)on3)n[nH]2)cc1	CYP2C9 inhib 89
COc1ccc(-c2nnc(SCC(=O)N3CCC(Cc4ccccc4)CC3)o2)cc1OC	CYP2C9 inhib 65, CYP2C19 inhib 93
CCOC(=O)C1(C)NC(c2ccc(N(C)C)cc2)C2C(=O)N(c3ccc(OC)cc3)C(=O)C21 (configuration not stated)	CYP2C19 inhib 57
N#Cc1ccc(Nc2ccccc2)c(N)c1	none
CCC(C)[C@@H](C(=O)Nc1ccc(OC)c(OC)c1)N1Cc2ccccc2C1=O (some centres not stated)	none
O=c1c2nnn(Cc3ccc(Cl)cc3)c2ncn1Cc1ccc(F)cc1	none
CCCCC(CCC(=O)Nc1nccs1)C(=O)O (configuration not stated)	none
COc1cc2ccccc2cc1-c1nnc(COc2ccccc2)o1	none
O=C(Nc1nnc(C(F)(F)F)s1)c1ccc(N2C(=O)C3C4C=CC(C4)C3C2=O)cc1 (configuration not stated)	none
Clc1ccccc1Cn1nnc2c(N3CCCC3)ncnc21	CYP2C19 inhib 98.6, CYP2C9 activ 2.2
Cc1cc(NC(=O)CCC(=O)N(c2ccccc2)C(C(=O)NC2CCCC2)c2cccs2)no1 (configuration not stated)	CYP2C9 inhib 69.5, CYP2C19 inhib 77.4
COc1ccc(OC)c(S(=O)(=O)N2CCC(C(=O)Nc3cccc(C)c3C)CC2)c1	CYP2C9 activ 2.5
